PubChem BioAssay AID1851 (National Center for Advancing Translational Sciences (NCATS), 2009)
Values joined by “and” are separate entries in the source; they are usually repeats but may differ in a detail not shown here. Equal values may be shown once. Among all 16,000 compounds or so, about 5,100 (32%) were called active. Roughly 25% stayed inconclusive and do not appear here. The list shows a part of the results. Unmarked numbers belong to inactive results. Calls come from the whole dose curve; as a rule, active = well fitted curve in the direction sought with a large enough effect; inconclusive = small, poorly fitted or top-dose-only effect, or effect the other way; inactive = no such curve, though single readings can be large or run the other way.

molecular target: Cytochrome P450 3A4 (Homo sapiens) (UniProt P08684); assay: Cytochrome panel assay with activity outcomes; conditions: recombinant CYP, pro-luciferin dealkylation, luminescence, p450-cyp3a4; series mostly up to 57.1 µM
Sequence (P08684 whole entry, looked up): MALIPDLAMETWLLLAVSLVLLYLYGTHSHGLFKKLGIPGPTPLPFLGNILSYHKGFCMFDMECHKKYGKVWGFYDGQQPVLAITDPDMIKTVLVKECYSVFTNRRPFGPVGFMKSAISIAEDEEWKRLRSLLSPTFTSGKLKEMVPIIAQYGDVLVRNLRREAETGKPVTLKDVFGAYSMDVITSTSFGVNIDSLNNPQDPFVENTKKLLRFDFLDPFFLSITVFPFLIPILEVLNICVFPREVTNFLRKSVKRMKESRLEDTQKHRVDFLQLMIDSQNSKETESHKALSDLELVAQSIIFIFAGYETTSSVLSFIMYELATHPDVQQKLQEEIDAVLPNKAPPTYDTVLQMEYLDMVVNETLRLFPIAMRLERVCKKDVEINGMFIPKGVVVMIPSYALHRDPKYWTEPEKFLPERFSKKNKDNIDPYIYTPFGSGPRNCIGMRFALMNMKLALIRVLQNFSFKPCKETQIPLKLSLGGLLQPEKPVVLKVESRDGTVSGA
% is set by controls: 0 for no effect and ±100 for the full control effect.

Row | SMILES | activity, negative = inhibition | AC50
1 | CN(C)Cc1ccccc1-c1nc(NCc2ccccc2)c2ccccc2n1 |  | 12.6 µM (active)
2 | Nc1nc2c(c(=O)[nH]1)CN(c1ccc(S(N)(=O)=O)cc1)CN2 | -4.97% [at 11.4 µM] | 
3 | COc1ccc(N(C)C(=O)c2ccc3nc(-c4ccccc4)c(-c4ccccc4)nc3c2)cc1 |  | 7.94 µM (active)
4 | Cc1cc(=O)oc2cc(O)ccc12 |  | inactive
5 | COc1ccc(Oc2ncc3nc(-c4cccc(C#N)c4)c(=O)n(Cc4cccc(OC)c4)c3n2)cc1 |  | 2 µM (active)
6 | COc1ccc2c(c1)C(c1ccc([N+](=O)[O-])cc1)=NNC(c1ccco1)=N2 |  | 14.1 µM (active)
7 | O=C(c1cc(C(F)(F)F)cc(C(F)(F)F)c1)N1CCC2(CC1)CN(c1ncccn1)C2 |  | inactive
8 | Clc1ccc2c(c1)N(CCCN1CCCC13CCCCC3)c1ccccc1S2 | -16.3% [at 11.4 µM] | 
9 | Cc1cc2[nH]c(=O)c3ccccc3n2n1 |  | inactive
10 | CCOC(=O)CSC1=C(C#N)C(C)C2=C(CCCC2=O)N1 (centres undefined) |  | inactive
11 | CCCNC(=O)N1CCC(C(=O)c2ccc(F)cc2)CC1 | -0.769% [at 2.29 µM] | 
12 | CCNc1ncc2nc(-c3ccccc3)c(=O)n(Cc3cccs3)c2n1 |  | 15.8 µM (active)
13 | O=C(CNC(=O)/C(=C\c1ccccc1)NC(=O)c1ccc(Br)cc1)OCc1ccccc1 |  | 0.2 µM (active)
14 | c1ccc(CCc2nc(-c3ccccc3)no2)cc1 |  | inactive
15 | CN(C)C(=O)c1ccc(-c2ccc3ncnc(N4CCOCC4)c3c2)cc1 |  | 15.8 µM (active)
16 | CCCNC(=O)OC[C@@H]1O[C@H](CCO/N=C(\C)CCN2CCCc3nc(C)c(C)cc32)C=C[C@@H]1Oc1ccc(OC)cc1 |  | 3.98 µM (active)
17 | O=C(CSc1ccccc1)Nc1ccc(NC(=O)c2ccco2)cc1 |  | inactive
18 | COCC(=O)N1CCC2(CCCN(C(=O)Nc3cccc(F)c3)C2)CC1 |  | inactive
19 | CCOC(=O)c1[nH]c(C(=O)O)c(CCN(CC)CC)c1C |  | inactive
20 | COc1cccc(-c2nnc3sc(-c4ccc(C)cc4)nn23)c1 |  | 7.94 µM (active)
21 | COCCn1c(=O)c(-c2cccs2)nc2cnc(N(C)C)nc21 |  | 7.94 µM (active)
22 | O=C(c1cccc(F)c1)N1CCC2(CCCN(C(c3ccccc3)c3ccccc3)C2)CC1 |  | inactive
23 | CCn1cc(C(=O)O)c(=O)c2cc3c(cc21)OCO3 |  | inactive

Row | SMILES | activity, negative = inhibition | AC50
24 | Cc1cnc(CNc2nc(-c3ccc(N(C)C)cc3)nc3ccccc23)cn1 |  | 5.01 µM (active)
25 | COC(=O)[C@@]1(Cc2ccc(F)cc2)[C@H]2c3cc(C(=O)N(C)C)n(Cc4c(CO)[nH]cc(C)c4=O)c3C[C@H]2CN1C(=O)c1ccccc1 |  | 1.58 µM (active)
26 | CC12CCC(C(=O)O)(C/C1=N\O)C2(C)C (centres undefined) |  | inactive
27 | COc1ccccc1CN1CC[C@@]2(CCCN(S(=O)(=O)c3ccccc3)C2)C1 |  | 10 µM (active)
28 | Cc1cnc(CNc2ccnc(-c3cccc(NS(C)(=O)=O)c3)n2)cn1 |  | 15.8 µM (active)
29 | CC1=CC(=O)CC(C)(C)[C@]1(O)/C=C\C(C)=C\C(=O)O | -1.41% [at 11.4 µM] | 
30 | CCC(C)[C@H](NC(=O)NC1CCN(Cc2ccccc2)CC1)C(=O)OC (some centres undefined) |  | inactive
31 | Cc1ccc(NC(=O)c2cc(NC(=O)CCC(=O)O)ccc2N2CCCCC2)cc1 |  | inactive
32 | CCN1C(=O)[C@H]2[C@H]3[C@H](O)[C@H](O)C/C(=N/O[C@@H]4O[C@@H](COC(C)=O)[C@@H](OC(C)=O)[C@@H](OC(C)=O)[C@H]4OC(C)=O)[C@@H]3CC[C@@H]2C1=O | -19.3% [at 11.4 µM] | 
33 | Cc1cccc(CNc2ncncc2-c2ccccc2C(F)(F)F)c1 |  | 0.0794 µM (active)
34 | CCOC(=O)c1c(C)[nH]c(C)c1C(=O)COC(=O)c1cccc(S(=O)(=O)N(CC)CC)c1 |  | 0.316 µM (active)
35 | Cc1nn2c(C)nc3sc4c(c3c2nc1=O)CC(C)(C)OC4 |  | inactive
36 | COc1ccc(-c2nc3cnc(N4CCN(C)CC4)nc3n(Cc3cccs3)c2=O)cc1 |  | inactive
37 | O=C(CN1CCCCC1)Nc1cccc([N+](=O)[O-])c1 |  | inactive
38 | CC(C)(CN)CN | -13.3% [at 11.4 µM] | 
39 | C=CCNC(=O)CC(=O)N/N=C/c1cccc(Br)c1 |  | inactive
40 | Nc1ccc2[nH]cc(CCC(=O)O)c2c1 | -1.6% [at 11.4 µM] | 
41 | Cc1cccc(CN(C)CCc2ccccn2)c1 |  | inactive
42 | CCN(CC)S(=O)(=O)c1ccc(C(=O)Nc2ncn(Cc3ccccc3)n2)cc1 |  | inactive
43 | S=c1nc[nH]c2c1ncn2Cc1ccco1 | -14.9% [at 11.4 µM] | 
44 | CC(=O)OC1CCC(OC(C)=O)c2c1n([O-])c(C)c(C)[n+]2=O (centres undefined) |  | inactive
45 | CCCCCC(=O)Nc1cccc(-c2nc3ncccc3o2)c1 |  | 15.8 µM (active)
46 | CCOc1ncnc2c1oc1nc(CC(C)C)c3c(c12)CC(C)(C)OC3 |  | inactive

Row | SMILES | activity, negative = inhibition | AC50
47 | CCCCCC1=C2CNC(CCC)(C(=O)OC)C=C2C(C)C1=O (centres undefined) |  | 20 µM (active)
48 | CCCOC(=O)c1c(-c2ccccc2)nc(CC)c(C(=O)SCC)c1CCC |  | 10 µM (active)
49 | CCCCC(=O)NCCc1c(Cc2ccccc2)[nH]c2ccccc12 |  | 0.794 µM (active)
50 | Fc1nc(N2CCCC2)c(F)c(Oc2ccccc2Oc2c(F)c(F)nc(N3CCCC3)c2F)c1F |  | inactive
51 | CC1(CCC#N)N=C(SCCC#N)N(c2ccccc2)C1=O (centres undefined) |  | inactive
52 | O=C(OCc1ccccc1)/C(=C/c1ccc(Cl)cc1)NC(=O)c1ccccc1Cl |  | 0.178 µM (active)
53 | C#CCCCO/N=C1/C[C@@H](O)[C@@H](O)[C@@H]2[C@@H]3C(=O)N(CC)C(=O)[C@H]3CC[C@H]12 | -27.7% [at 11.4 µM] | 
54 | CCOC(=O)CCN1C(=O)[C@H]2[C@@H]3[C@H](O)[C@H](O)CC(=O)[C@H]3CC[C@H]2C1=O | -4.78% [at 11.4 µM] and -14.8% [at 11.4 µM] | 
55 | COC(=O)c1cc2n(n1)CCN(Cc1ccccc1F)C2=O | 17.9% [at 2.29 µM] | 
56 | O=C1Nc2ccc(F)cc2C12SCCS2 |  | inactive
57 | CCN1CCCC1CNC(=O)CCNC(=O)c1cc(OC)c(OC)c(OC)c1 (centres undefined) |  | inactive
58 | COc1ccc(C(=O)N2CCC[C@@]3(CCN(Cc4ccc(C#N)cc4)C3)C2)cc1 |  | 10 µM (active)
59 | COc1ccc(OCc2nnc(SCC(=O)N3c4ccccc4Sc4ccc(Cl)cc43)o2)cc1 |  | 3.55 µM (active)
60 | N#Cc1c(Cl)cccc1-n1ccnc1 |  | 1 µM (active)
61 | O=C(Nc1ccc2ccccc2c1)[C@H]1C[C@@H]1[C@H](NP(=O)(c1ccccc1)c1ccccc1)c1ccccc1 |  | 2.51 µM (active)
62 | Cn1c(=O)c2[nH]c(CCCCC(=O)O)nc2n(C)c1=O | -10.1% [at 11.4 µM] | 
63 | Cc1ccccc1C(=O)Nc1ccc(C(=O)NNC(=O)CCCOc2ccc(Cl)cc2Cl)cc1 | -18.9% [at 2.29 µM] | 
64 | COC(=O)CC1C(=O)NCCN1C(=O)Nc1ccc(Cl)cc1 (centres undefined) |  | inactive
65 | NC(=O)c1ccccc1-c1nc(-n2ccnc2)c2ccccc2n1 |  | 3.98 µM (active)
66 | Nc1ccc(N(c2ccccc2)c2ccc(N)cc2)cc1 |  | 1.78 µM (active)
67 | CN1CCN(c2ncc3nc(-c4cccc(C#N)c4)c(=O)n(CCC#N)c3n2)CC1 |  | inactive
68 | Cc1ccc(C2CC(C(F)(F)F)n3nc(C(=O)NCCN4CCOCC4)cc3N2)cc1 (centres undefined) |  | 7.94 µM (active)
69 | CC1=CC=CN2CC(O)CN=C12 (centres undefined) |  | inactive

Row | SMILES | activity, negative = inhibition | AC50
70 | Cc1ccc(NC(=O)c2nnn(-c3cc(C)cc(C)c3)c2N)cc1 | 5.32% [at 2.29 µM] | 
71 | Cc1ccccc1-c1nccc(NCc2cccs2)n1 |  | 2 µM (active)
72 | Cc1ccc(NC(=O)/C(=C/c2cccc([N+](=O)[O-])c2)NC(=O)C2CCCCC2)c(C)c1 |  | 1 µM (active)
73 | O=C(c1cccc(F)c1)N1CCC[C@@]2(CCN(C(c3ccccc3)c3ccccc3)C2)C1 |  | 3.98 µM (active)
74 | C=CCN(CC=C)C(=S)Nc1ccccc1 | -16.5% [at 2.29 µM] | 
75 | COCCn1c(=O)c(-c2cccs2)nc2cncnc21 |  | 15.8 µM (active)
76 | O=C(c1ccncc1)N1CCC2(CC1)CN(c1cccc(-c3ccccc3)c1)C2 |  | 7.94 µM (active)
77 | CO/N=C\[C@@H](C)[C@H](OCc1ccccc1)C(C)C | 12.5% [at 11.4 µM] | 
78 | Cc1nc2c(ccc3nc(NC(=O)c4ccc5c(c4)OCCO5)sc32)s1 |  | 6.31 µM (active)
79 | CN(C)c1ncnc2ccc(-c3cccc(C#N)c3)cc12 |  | 12.6 µM (active)
80 | CS(=O)(=O)Nc1cccc(-c2ccc3ncnc(NC4CC4)c3c2)c1 |  | 6.31 µM (active)
81 | COCC1C2CC[C@H]3C(OCc4ccc(F)cc4C(F)(F)F)OC[C@]4(C)[C@H]3C2=C(CN4C(=O)OC(C)(C)C)[C@H](C)C1COC (some centres undefined) |  | 15.8 µM (active)
82 | Cc1cccc(CNc2nc(-c3ccccc3CN(C)C)nc3ccccc23)c1 |  | 10 µM (active)
83 | CC(C)(C)c1ccc(CN(Cc2ccco2)Cc2nnnn2C2CCCC2)cc1 |  | 1.41 µM (active)
84 | Nc1ccc(S(=O)(=O)NCCS(=O)(=O)O)cc1 | -0.993% [at 11.4 µM] | 
85 | COc1ccc(C/C(N)=N/OC(=O)Cc2ccccc2)cc1OC |  | 3.16 µM (active)
86 | C/C(CCC(=O)OC[C@@H]1O[C@H](C#Cc2ccccc2)C=C[C@@H]1Oc1ccc(C)cc1)=N/O[C@@H](C)CN1CCCc2nc(C)c(C)cc21 |  | 3.98 µM (active)
87 | CCc1nnc(NC(=O)CCC(=O)NCc2ccccc2OC)s1 |  | inactive
88 | Cc1ccc(C(=O)CSc2nc(C)cc(=O)[nH]2)cc1 |  | inactive
89 | Clc1cccc(Nc2ncnc3ccc(Br)cc23)c1 |  | 14.1 µM (active)
